Compound activity (PubChem)
a7 integrin act – integrin-mediated muscular dystrophy alleviation activation; alpha7betagal myoblasts, beta-gal FDG fluorescence, 48 h; Potency, µM (series often up to 38.3 µM), most hits filed as activators; actives 0.064% (n = 350,000); AID 624291; further: nearly all actives have a fitted effect of over 60% in size
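alpha7betagal+/- myoblasts (passage 13, 250/well) treated 48 h at 37C with compounds at 1:260 dilution of DMSO stock. Lysed, then beta-galactosidase activity read as FDG fluorescence (ex 480/em 540) after 30 min, with pre-read for autofluorescence.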
HEK293 tox – cytotoxicity counter-screen for GLP-1 receptor inverse agonists | Potency, µM (titrated, usually from 38.3 µM), most hits filed as inhibitors | HEK293 cAMP-luciferase reporter cells, luminescence, 24 h | AID 624418 | actives 0.13% (n = 410,000);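 further: loss of luciferase light is scored as toxicity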
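Compound-treated cells are incubated 24 hr at 37 deg C under 5% CO2 after a 12 hour attachment period, then luciferase detection reagent is added and luminescence is measured following 12 min at room temperature; lowered signal indicates toxicity.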
GLP1R ag – agonists of human GLP-1 receptor; Potency, µM (titrated, usually from 45.6 µM), actives largely listed as activators; HEK293 GLP-1R CRE-luciferase, luminescence, 4-6 h; cells express a hypersensitive GLP-1R form; P43220; actives 0.007% (n = 380,000)
Target sequence (P43220 whole entry, looked up): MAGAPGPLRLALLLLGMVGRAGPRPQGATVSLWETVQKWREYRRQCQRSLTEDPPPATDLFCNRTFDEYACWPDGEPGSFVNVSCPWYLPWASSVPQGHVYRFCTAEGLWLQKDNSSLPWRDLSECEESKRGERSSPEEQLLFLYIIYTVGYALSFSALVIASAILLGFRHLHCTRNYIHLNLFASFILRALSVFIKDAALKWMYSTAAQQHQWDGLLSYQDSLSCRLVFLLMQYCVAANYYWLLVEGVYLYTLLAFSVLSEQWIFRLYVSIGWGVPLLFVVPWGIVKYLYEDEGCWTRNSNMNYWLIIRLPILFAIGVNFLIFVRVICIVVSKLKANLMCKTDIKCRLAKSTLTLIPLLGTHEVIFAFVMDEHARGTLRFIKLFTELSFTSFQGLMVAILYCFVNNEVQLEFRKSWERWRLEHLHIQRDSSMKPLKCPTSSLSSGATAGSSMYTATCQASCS
GLP-1R inv ag – inverse agonists of human GLP-1 receptor. P43220. HEK293 GLP-1R CRE-luciferase, luminescence, 24 h; GLP-1R form is constitutively active. Potency, µM (highest dose often 38.3 µM), most hits filed as inhibitors. actives 1.6% (n = 410,000); further: nearly all actives have a fitted effect of over 55% in size
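Luminescence readout: a drop in cAMP-driven luciferase signal flags inverse agonism at a constitutively active GLP-1R stably expressed in HEK293. Compound exposure lasted 24 hr at 37 deg C, 5% CO2.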
BRCA1 expr act – BRCA1 expression activation. MCF7-BRCA1-FFLuc reporter, luminescence, 48 h; response scale: scaled: vehicle 0%, 10 µM genistein 100%. Potency, µM (doses to about 46.1 µM), hits mostly activators. actives 1.1% (n = 380,000). AID 624202; further: nearly all actives have a fitted effect of over 80% in size
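Activators of BRCA1 expression were detected as increased firefly luciferase luminescence in engineered MCF7 cells after 48 h compound incubation. Signals were scaled to genistein 10 microM as full activation.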
Of the large screens only hits and unclear results are named; the others gave an inactive call. Compounds with a hit are over-represented: about 2.7% of the library has one in this group of screens. The call rests on the fitted dose curve; in most records, active means well fitted curve in the direction sought with a large enough effect; inconclusive means small, poorly fitted or top-dose-only effect, or another doubt; inactive means no such curve, though single readings can be large; an effect the other way counts as inactive or inconclusive.

Cc1cc(C)cc(-n2nnc3ccccc3c2=O)c1	none
CCCn1cnc2c(SCCc3ccccc3)nc(N)nc21	BRCA1 expr act 13µM
COc1cc(NS(=O)(=O)c2ccc(OC)c(C)c2C)c(OC)cc1Cl	GLP-1R inv ag 4µM
C=CCc1c(C)nc(-c2ccccc2)nc1N/N=C/c1ccncc1	GLP-1R inv ag inconclusive
Cc1ccc2nc(C3CCCN(C(=S)Nc4cccc(C)c4C)C3)[nH]c2c1 (configuration not stated)	HEK293 tox 11µM, GLP-1R inv ag inconclusive
COc1ccc(C2Nc3ccccc3C(=O)N2Cc2ccco2)cc1COc1ccc(F)cc1 (configuration not stated)	GLP-1R inv ag 10µM
COc1cc(-c2noc(CSc3nc(-c4ccccc4)cc(=O)[nH]3)n2)cc(OC)c1OC	none (no result: a7 integrin act, GLP1R ag, BRCA1 expr act)
Clc1ncc(C#Cc2ccccc2)c2ncncc12	none (no result: a7 integrin act, HEK293 tox, GLP1R ag, GLP-1R inv ag)
Cc1ccc(C(C)C)c(OCC(O)CN2CCc3ccccc3C2)c1 (configuration not stated)	HEK293 tox inconclusive, GLP-1R inv ag inconclusive
CC(C)CCCCCCNC(=S)Nc1ccc(S(=O)(=O)N2CCOCC2)cc1	HEK293 tox inconclusive, GLP-1R inv ag 3.55µM
CCc1ccc(OCc2ccccc2C(=O)Nc2ccc3nc(C)cc(N)c3c2)cc1	none (no result: a7 integrin act, HEK293 tox, GLP1R ag, GLP-1R inv ag)
COc1ccc(-c2oc(NC(=O)CCl)c(C#N)c2-c2ccc(OC)cc2)cc1	HEK293 tox inconclusive, GLP-1R inv ag 2.2µM
N#Cc1ccc(/C=C2\C=Cc3ccccc32)cc1	none (no result: a7 integrin act, HEK293 tox, GLP1R ag, GLP-1R inv ag)
COc1ccc(CNc2nc3ccccc3n2C)c(O)c1	BRCA1 expr act 1.58µM
Cc1cccc(/C=N/N2CCN(c3ccccc3)CC2)c1	BRCA1 expr act inconclusive
O=[N+]([O-])c1cccc(/C=N/N2CCN(c3ccccn3)CC2)c1	BRCA1 expr act 8.91µM
COc1ccccc1Cn1c(CNS(=O)(=O)c2cccc([N+](=O)[O-])c2)nc2cccnc21	none (no result: a7 integrin act, GLP1R ag, BRCA1 expr act)
Cc1cc2nc(C3CCN(CC4COc5ccccc5O4)CC3)[nH]c2cc1C (configuration not stated)	GLP-1R inv ag 10µM
Cn1c(=O)n(CCOc2ccc(Cl)cc2Cl)c2ccccc21	none
CCN1CCN(Cc2ccc(NC(=O)Nc3ccc(SC)cc3)cc2)CC1	HEK293 tox inconclusive, GLP-1R inv ag 7.9µM
CCCOc1ccc(CNC(=O)C(NS(=O)(=O)c2cccs2)C(C)C)cc1 (configuration not stated)	none (no result: a7 integrin act, GLP1R ag, BRCA1 expr act)
CCn1nccc1C(=O)Nc1ccc(Cl)cn1	none
O=C(c1cc2cc(Cl)ccc2[nH]1)N1CCN(Cc2ccc3c(c2)OCO3)CC1	GLP-1R inv ag 11µM
COc1ccc(CNCCSc2nnnn2-c2ccccc2)c(OC)c1	GLP-1R inv ag inconclusive (no result: a7 integrin act, GLP1R ag, BRCA1 expr act)
CC1=C/C(=N\N=C2\NC(=O)C(CC(=O)Nc3ccccc3F)S2)CC(C)(C)C1 (configuration not stated)	HEK293 tox 11µM, GLP-1R inv ag inconclusive
CCCCc1nn2c(C)c(-c3ccc(OCC)cc3)nc2s1	GLP-1R inv ag 10µM (no result: a7 integrin act, GLP1R ag)
CC(C)NC(=O)CSc1nc2ccccc2n1-c1ccccc1	GLP-1R inv ag inconclusive
C[C@H]1CN([C@@H](C)CO)C(=O)Cc2cc(NC(=O)CCC(F)(F)F)ccc2O[C@H]1CN(C)S(C)(=O)=O	none
CC(NC(=O)Nc1cc(Cl)ccc1Cl)c1c(-n2cccc2)sc2c1CCCC2 (configuration not stated)	GLP-1R inv ag 3.5µM (no result: a7 integrin act, GLP1R ag, BRCA1 expr act)
Cc1sc(NC(=O)CN2CCCC2)nc1-c1ccc2c(c1)CCN2C(=O)c1ccc(F)cc1	GLP-1R inv ag inconclusive
CC(C)CNC(=O)COC(=O)c1c2c(nc3ccccc13)/C(=C/c1cccs1)CC2	GLP-1R inv ag inconclusive
Cc1cc(C)n(-c2ccc(C(=O)Nc3ccc(S(=O)(=O)NCc4ccco4)cc3)cc2)n1	GLP-1R inv ag 11.2µM
CCc1ccc(-c2csc(NC(=O)C3CCCO3)c2C(=O)OC(C)C)cc1 (configuration not stated)	GLP-1R inv ag 1.26µM
NCC/C=C1/c2ccccc2CSc2ccccc21	HEK293 tox inconclusive, GLP-1R inv ag 3.16µM
CC1(C(=O)NC2CCCCC2)Cc2ccccc2C(=O)N1Cc1ccccc1Cl (configuration not stated)	none (no result: a7 integrin act, GLP1R ag, BRCA1 expr act)
Cc1cc(C(=O)Nc2cccc(C(=O)O)c2)oc1C	GLP-1R inv ag 1.3µM, BRCA1 expr act inconclusive
CC(Oc1ccc(Cl)cc1Cl)c1nc(-c2ccc(NC(=O)c3ccccn3)cc2)no1 (configuration not stated)	BRCA1 expr act 1.3µM
COc1cccc(CCN2CCC(CNS(=O)(=O)c3cc(-c4cc(C)no4)ccc3C)CC2)c1	HEK293 tox inconclusive, GLP-1R inv ag 4.47µM
O=C(Nc1ccccc1)Nc1cccc2cccnc12	GLP-1R inv ag 10µM
COc1cccc(-c2csc(NC(=O)Oc3ccccc3)n2)c1	BRCA1 expr act 10µM
CC(NCC(=O)NC(=O)NC1CCCC1)c1ccc(Cl)cc1Cl (configuration not stated)	GLP-1R inv ag 10µM
COc1ccc(OC)c(/C=C/c2ccc3ccccc3n2)c1	none (no result: a7 integrin act, HEK293 tox, GLP1R ag, GLP-1R inv ag)
Cc1ccc(-c2nc(-c3cccs3)c(-c3cccs3)[nH]2)cc1	GLP-1R inv ag inconclusive (no result: a7 integrin act, GLP1R ag, BRCA1 expr act)
C[C@@H]1CN(C2CCN(Cc3nc(C(c4ccccc4)c4ccccc4)no3)CC2)C[C@H](C)O1	a7 integrin act inconclusive, GLP-1R inv ag inconclusive
CS(=O)(=O)N1CCN(/[N+]([O-])=N/Oc2ccc([N+](=O)[O-])cc2[N+](=O)[O-])CC1	none (no result: a7 integrin act, HEK293 tox, GLP1R ag, GLP-1R inv ag)
COc1ccc(CNc2nc3ccccc3n2C)c(OC)c1	BRCA1 expr act inconclusive
O=C(CCl)N1N=C(c2cccs2)CC1c1ccco1 (configuration not stated)	none
CCCCCC1CC1C(=O)N/N=C/c1ccc(N(C)C)cc1 (configuration not stated)	GLP-1R inv ag 7.9µM
O=C1C(Nc2ccccc2)=C(N2CCCCC2)C(=O)c2ccccc21	GLP-1R inv ag inconclusive
Cc1oc(-c2ccc(C(=O)Nc3cccc(C(F)(F)F)c3)cc2)nc1CSc1ccccc1	GLP-1R inv ag 2.24µM (no result: a7 integrin act, GLP1R ag, BRCA1 expr act)
Cc1cc(O)c(C(C)C)cc1NC(=O)Nc1cccc2ccccc12	GLP-1R inv ag 6.3µM
CC1CCC(C(O)(C(=O)c2ccccc2)c2ccccc2)C(=O)C1 (configuration not stated)	none
CCCn1nc(NS(=O)(=O)c2cccc3nonc23)c2cc3cc(C)ccc3nc21	none
Cc1ccc(NS(=O)(=O)c2ccc3[nH]c4c(c3c2)CCCC4)cc1N(C)C	GLP-1R inv ag inconclusive (no result: a7 integrin act, GLP1R ag, BRCA1 expr act)
Cc1ccccc1NC(=O)c1ccc2nc(Cc3ccccc3)oc2c1	GLP-1R inv ag inconclusive (no result: a7 integrin act, GLP1R ag, BRCA1 expr act)
CS(=O)(=O)c1ccc(Cl)c(NC(=O)CSc2nncn2-c2ccccc2)c1	a7 integrin act 13µM
CCc1ccc(CNC(=O)Cc2ccc(NC(=O)N3CCSc4ncccc43)cc2)cc1	none (no result: a7 integrin act, GLP1R ag, BRCA1 expr act)
CC(/C=N/N1CCN(c2ccccc2)CC1)=C\c1ccco1	BRCA1 expr act 6.3µM
